Data published in ChEMBL document CHEMBL4513146, “CO-ADD screening of Karazin Kharkiv National University (Ukraine) compounds”.
Entries with a potency or affinity are not part of this list.

Assays:
[1] = tested on: Klebsiella pneumoniae; details: Concentration 32 ug.mL-1;; ASSAY_TEST Inhibition of Bacterial Growth; detection method Absorption (OD600); MEDIA CAMHB; plate type 384well; NBS; CORNING #3640; time 18 hr
[2] = tested on: Candida albicans; details: Concentration 32 ug.mL-1; ASSAY_TEST Inhibition of Fungal Growth; detection method Absorption (OD530)
[3] = tested on: Cryptococcus neoformans; details: Concentration 32 ug.mL-1; ASSAY_TEST Inhibition of Fungal Growth; detection method Resazurin; Absorption (OD600-OD570); plate type 384well; NBS; CORNING #3640

Structure (SMILES) | Inhibition [1] [%] | Inhibition [2] [%] | Inhibition [3] [%]
COc1ccc(CNC(=O)Cn2nc3c(N4CCOCC4)nccn3c2=O)cc1 | 16.6 | 6.15 | -8.83
O=c1n(Cc2cccc(Br)c2)nc2ccc(-c3ccccc3)nn12 | 10.27 | 5.28 | -13.38
CC(C)CCNC(=O)CSc1nnc2c(=O)n(Cc3ccc(F)cc3)ccn12 | 4.54 | 1.44 | -7.36
COc1ccc(-c2cc3c4nn(CC(=O)Nc5ccc(C)c(F)c5)c(=O)n4ccn3n2)cc1 | 3.92 | 28.75 | -7.43
O=c1c2nn(Cc3c(F)cccc3Cl)c(=O)n2ccn1-c1ccccc1 | 15.43 | 1.25 | -4.81
Cc1ccc(-c2cc3c4nn(CC(=O)Nc5cc(F)ccc5C)c(=O)n4ccn3n2)cc1C | 2.94 | -1.13 | -10.17
COc1ccc(NC(=O)Cn2nc3c4cc(-c5ccc(C)c(C)c5)nn4ccn3c2=O)cc1Cl | 8.4 | 6.09 | -7.3
Cc1oc(-c2ccccc2)nc1CSc1nc2ccccc2n2c(C(C)C)nnc12 | 2.59 | 6.41 | -7.85
NC(=O)CSc1nnc2c(=O)n(-c3ccccc3)ccn12 | 15.37 | 2.06 | -20.31
O=C(CSc1nnc2c(=O)n(-c3ccc(Br)cc3)ccn12)Nc1cc(F)ccc1F | 10.57 | 7.34 | -16.33
Cc1cccc(NC(=O)CSc2nnc3ccc(C(=O)Nc4cccc(F)c4)cn23)c1 | 11.26 | 1.08 | -17.48
CCCCn1c(=O)c2sccc2n2c(=O)n(CC(=O)N3CCC(Cc4ccccc4)CC3)nc12 | 0.07 | -1.21 | -0.28
Cc1cccc(Oc2nccn3c(=O)n(CC(=O)N4CCN(c5ccccc5F)CC4)nc23)c1C | -1.33 | 1.02 | -17.84
Cc1ccc(-c2cc3c4nn(CC(=O)Nc5ccc6c(c5)OCCO6)c(=O)n4ccn3n2)cc1C | 12.57 | 1.55 | -15.09
COC(=O)c1ccccc1NC(=O)Cn1nc2c(Oc3ccccc3C)nccn2c1=O | 8.93 | 0.12 | -8.78
CCOC(=O)c1cccc(NC(=O)CSc2nc3ccccc3n3c(C(C)C)nnc23)c1 | 16.4 | 0.96 | -15.16
Cc1ccc(-c2cc3c4nnc(SCC(=O)Nc5ccc(C#N)cc5)n4ccn3n2)cc1 | 4.89 | 0.36 | -27.44
CCCCc1ccc(NC(=O)CSc2nnc3c4cc(-c5ccc(C)cc5)nn4ccn23)cc1 | 4.94 | 0.26 | -7.77
CCc1ccccc1NC(=O)Cn1nc2c(SCc3ccc(Cl)cc3)nccn2c1=O | 13.77 | 2.88 | -20.04
CCc1ccccc1NC(=O)Cn1nc2c(SC3CCCCC3)nccn2c1=O | 9.89 | -0.63 | -27.01
Cc1ccc(F)cc1NC(=O)CSc1nnc2ccc(C(=O)Nc3cccc(F)c3)cn12 | 2.35 | -0.79 | -3.99
CCc1cccc(NC(=O)CSc2nnc3c(=O)n(-c4cccc(OC)c4)ccn23)c1 | 7.34 | 13.59 | -2.76
Cc1cc(C)c(NC(=O)Cn2c(=O)c3nnc(C(C)C)n3c3ccccc32)c(C)c1 | 11.01 | 4.09 | -5.77
O=C(Cn1nc2ccc(Sc3cccc(F)c3)nn2c1=O)NCc1ccc(C(F)(F)F)cc1 | 8.35 | 1.44 | -8.13
COc1ccc(-c2cc3c4nnc(CCC(=O)NCc5ccc(OC)cc5OC)n4ccn3n2)cc1 | 15.27 | 2.37 | -17.34
COc1ccc(N(Cc2cccc(OC)c2)S(=O)(=O)c2ccc3nnc(C)n3c2)cc1 | 9.44 | 0.91 | -1.64
COc1ccc(OC)c(NC(=O)Cn2nc3ccc(SCc4ccc(Cl)cc4)nn3c2=O)c1 | 2.51 | 9.63 | -22.41
COc1ccccc1Cn1c(=O)c2sccc2n2c(=O)n(Cc3cccc(C)c3)nc12 | 9.07 | 1.33 | -25.61
